Experimental findings from PubChem BioAssay AID1159506 (National Center for Advancing Translational Sciences (NCATS), 2015) are described below.

Over roughly 59,000 sequences, the read-out has its median near -0.00055; the lowest 2% begin near -2. This excerpt belongs to a sample that is enriched for the lowest values.

A short description of the test: Identification of proteins required for the processing of the EWS-FLI1 nascent transcript.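 Note: robust z of luciferase light less the median z of siRNAs with the same seed.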 To be noted: TC32 Ewing sarcoma NR0B1-luc vs CMV-luc (EWS-FLI1 target promoter against control promoter), 48 h; screened at 20 nM (by protocol). How it is done: Ewing sarcoma (ES) cells depend on the EWS-FLI1 fusion transcription factor for cell survival. Using an assay of EWS-FLI1 activity and genome-wide siRNA screening we have identified proteins required for the processing of the EWS-FLI1 nascent transcript. Parallel genome-wide siRNA-mediated RNAi screens were conducted in Ewing sarcoma TC32 cell lines expressing a luciferase (luc) reporter protein driven by either the promoter of the EWS-FLI1 target gene NR0B1 (TC32-NR0B1-luc) or the CMV promoter (TC32-CMV-luc). Luciferase activity was assessed 48 hours post siRNA-transfection.
Twenty microl of serum-free media containing Lipofectamine RNAiMax (0.05 microl) was added to wells containing siRNA (0.8 pmol). Lipid and siRNA were allowed to complex for 45 min at ambient temperature before addition of 600 cells in RPMI-1640, 20% FBS to yield final transfection mixtures containing 20 nM siRNA in RPMI-1640, 10% FBS. Luciferase expression was measured using OneGlo (Promega, Madison, WI). The genome-wide screening campaign was conducted using Ambion's human genome library version 4.1 (Ambion, Austin TX). This library targets approximately 21000 human genes, three siRNAs per gene. Each siRNA is arrayed in an individual well of a 384-well plate. Parallel transfections were conducted in TC32-NR0B1-luc and TC32-CMV-luc cell lines and luciferase expression (OneGlo, Promega) was assayed 48 h later on a PerkinElmer Envision 2104 Multilabel plate reader (PerkinElmer, Waltham, MA). Qiagen's AllStars Negative control was incorporated on all screening plates for normalization (16 wells per plate). Qiagen, Germantown, MDsiGL4 was incorporated as a positive transfection control (16 wells per plate) on all plates. […] The raw luciferase data for the NR0B1- and CMV-luc screens were normalized and z-score-MAD transformed using standard methods (Chung et al., 2008). The miRNA-like seed sequence of every siRNA was determined and the median z-score for all siRNA sequences with the same seed sequence was calculated. This z-score was subtracted from the z-score associated with each siRNA with that seed sequence to generate a seed-adjusted z-score value (Z) that was used when the results for the three siRNAs corresponding to each gene were compared (Marine et al., 2012)
Sequence AACAGUUUCUGCAUUCUUC against PARG showed a seed-corrected z-score of -0.336. Then UUGGGUACCUCAGUCCACA against SNRPD2, with -2.98; and UGUAGUAACAGAGCCACGC against PPY, with 0.227.

As to UAUUCACCCAGAACUGUUG against CYP24A1, the seed-corrected z-score was 0.031. Then AACUCUUCACGUACUAGCC against PKD2, with 0.287. As to UAAGGAUAUUUGCUAAGGC against HMGCLL1, the seed-corrected z-score is -0.796.

Regarding AAAUGGUCCAGCAAAUUCU against NPPA, the seed-corrected z-score came to 0.589. Then AAUGGAACAACAGCGGUCC against ZNF217, with -0.315. Then UACCAGUCAGGGUCUUCAC against UBC, with -8.62; and UUCUGAGUAAUCUACAAUG against RHOT1, with 0.1; and UCACUAUCAAGUCUGGUAC against CSMD3, with 0.55. Then UAACAUAAUUAUAACCUCC against ZNF716, with 0.757; and UAAACUGCACUUUCCACGG against C12orf49, with -2.69; and UUGCUGAACGCGAUGAUCU against PRDX2, with 0.201. In turn, UCUGGGAACACCCUCAGCA against GABRR2 had a seed-corrected z-score of -0.593.

The sequence UUUCGGUACGUGUAGUAGC against STRA6 yielded a seed-corrected z-score of 0.803.

As to UUCGGACUCAGCUUCUCCA against EXD3, the seed-corrected z-score turned out to be 0.0948. Then UUAUGUAUCAUUGGAACCA against LOC388780, with 0.0558.

For the sequence UGUCAAAUGAAAUUCCUUC against DHX38, the seed-corrected z-score was determined as -0.779. The figure for UCAUUUAGCUUUACCACCC against AHCYL1 is 0.0585; for UAUAGGCACGCUGCUAUUC against DIRC2 it is -2.73; for ACUGUAAUUACUAAGAUCU against CXCR2 it is -1.37. The figure for UUCCAUAGUAGUAGGAUCU against TMEM14B is 0.134.

ACAGUUAAGACACCACUCC against FXN had a seed-corrected z-score of 1.1.

In the case of AGUAGUCACACUGUUGUGC against NXNL2, the seed-corrected z-score is -4.17. Then UAGUGCACCACGCAGGUCU against FKBP1A, with 0.92; and UUGCGACUCAUGAAAUGGG against INO80, with 0.511.

In turn, AUCUUUACGAGCUUCAGCC against FAM185BP displayed a seed-corrected z-score of 1.55. The figure for UAAGGUAAGAGCCUGUGCU against ZNF177 is 0.0512; for AAGCUUUUCGUAGUCCUCA against NMRAL1 it is 0.164. Then UAAGAAAAAGCGGAGUUCG against FZD7, with 0.0443.

The sequence AUAGGUAUCAGGCACCCAG against GABRB2 displayed a seed-corrected z-score of 1.35. With UCGGUAGUAGUAAUCGUGC against PNPLA1, the seed-corrected z-score amounted to 0.335. Consider UUCCGAGAUAUGGAGGUAC against KIAA0368, for which the seed-corrected z-score is 0.95. Sequence UAGUGUACUCUAGAGCCCG against PLEKHG4 had a seed-corrected z-score of 0.519. Then AUAGUUGCAGGAAACUUCU against LOC441907, with -2.67.

Sequence UUAUUGGAGAGCACCUGGU against PADI3 registered a seed-corrected z-score of 0.0879.

Consider UGACUAAUAAGAAUGCCCG against SLC2A2, for which the seed-corrected z-score is -0.863. The figure for ACAUGAUCAACUGGUAGUC against TTBK1 is -4.16; for UUUAGUUCUUCCCUUAUGG against PDGFC it is -0.075; for AAAUCGACUACUGAGAACC against CUL9 it is 0.396. The figure for UGUAGUGACAUCUCCGCCU against MCFD2P1 is 0.515. Turning to UCUUCAAUAAUGUGCAUCC against SEMA4G, the seed-corrected z-score stood at 0.069.

Sequence UUCAGCAUAAAGACUGAUC against VPS41 had a seed-corrected z-score of -0.683. The figure for UUGUUCCUCAGGUCAAGUG against GAB2 is 1.13; for UAUCUUGAUCUGCCUCUCC against HOXB6 it is 0.291; for AUAGCUGCGAACAAAGGCC against ZNF404 it is -6.09. Then UCGUAGGCAAGGUAAGUAG against MUCL1, with -0.0888; and UAUAGGUCAGGCAACCUUG against ATP11AUN, with -0.763; and UAGCUGUGUGGAUCAGUGC against LOC642502, with -2.62. In the case of AACAUAAGAGAGACAAUGC against SYVN1, the seed-corrected z-score is 0.102. The figure for UUCACAACAGGGUGGAGCC against FAM110A is -0.481; for UGUUUUACCAACAGCACCA against CDC42 it is -1.21; for UACGGUCACUGAUAGUUGG against CYP17A1 it is -0.42. The figure for UCGGCAAUAAUCUCGGCCU against HNRNPA0 is 0.556; for UAUGUAACUUUGAUGAGAG against CEACAM22P it is 0.0194; for UCGAUGGUAAGGUAAGAGC against DNMT3B it is -2.25. The figure for UGACUUUACCUCAAAGUUG against PRPF19 is -0.0138. UCUACUAUCGGCUUAUAGC against 11-Sep returned a seed-corrected z-score of -0.114. The figure for UUCUGGAUUAUAGUCAUCC against CWC22 is 0.478; for UAGUCGUUCUUCUACAGCC against MBIP it is 0.411; for UUCGAUAGAGAACAAGUCG against FBXL4 it is -1.24. The figure for AGAAGGAACAUGCGUGCAG against TTC34 is 1.38; for AACAUAGCUAAAAUGAUCC against CLMN it is -2.28.

Turning to AACUCCGUCAGUUCCUUCC against FAM167A, the seed-corrected z-score worked out at 0.463. Then UGUGGACAAGGUCUAGGGC against LOC401317, with -2.18. The figure for UUUGAUUUGGUUGUGACCC against ZYX is -0.301.
